{"source": "PubChem BioAssay (NCATS)", "note": "Inconclusive results are not listed. Values without a mark were called inactive. Active and inactive are the calls of the source. Calls follow the shape of the dose curve; as a rule, active = well fitted cell-killing curve with a large enough effect; inconclusive = small, poorly fitted or top-dose-only effect; inactive = flat fitted curve, though single readings scatter. Potency is read from the fitted curve at half-maximal effect.", "data": [{"experiment": "Cellular viability qHTS for adrenocortical cancer (ACC) cell line NCI-H295R (AID 1963990); also: nearly all actives have a fitted effect of over 60% in size;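 as to activity change, negative = viability loss: 0% = DMSO only wells and -100% = full killing with cytotoxic reference compound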", "conditions": "CellTiter-Glo ATP luminescence, 48 h; series mostly up to 46.1 µM; activity change, negative = viability loss: at the top concentration", "procedure,_shortened": "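Viability of NCI-H295R after 48 h of treatment (final up to 46 uM) measured through cellular ATP luminescence.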", "values": [{"smiles": "CO/N=C(/C(=O)N[C@@H]1C(=O)N2C(C(=O)O)=C(Cn3nnc(C)n3)CS[C@H]12)c1csc(N)n1", "activity change, negative = viability loss": "2.01%"}, {"smiles": "Oc1c(I)cc(Cl)c2cccnc12", "Potency": "14.6 µM (active)"}, {"smiles": "CCOC(CN1CCN(CC(C)C(=O)c2ccccc2)CC1)c1ccccc1", "note": "(stereo not drawn)", "activity change, negative = viability loss": "-0.104% [at 20 µM]"}, {"smiles": "CCNCc1nc2c(N)nc3ccccc3c2n1CC(C)(C)O", "activity change, negative = viability loss": "-29.8%"}, {"smiles": "Oc1c(I)cc(I)c2cccnc12", "Potency": "3.66 µM (active)"}, {"smiles": "O=C(NCC(=O)N1CC[C@H](NC2CCC(O)(c3ccc(-c4ncccn4)cn3)CC2)C1)c1cccc(C(F)(F)F)c1", "note": "(stereo partly drawn)", "activity change, negative = viability loss": "-25%"}, {"smiles": "CCOc1ccc(C(=O)OCCN(CC)CC)cc1", "activity change, negative = viability loss": "2.27%"}, {"smiles": "CNc1nc(C)nc(N[C@H]2CCC[C@@H](C(=O)NCc3ccc(C#N)cc3C(F)(F)F)C2)n1", "activity change, negative = viability loss": "-9.8%"}, {"smiles": "O=c1[nH]c(=O)c2[nH]c(=O)[nH]c2[nH]1", "Potency": "2.66 µM (active)"}, {"smiles": "CC(C)N=C(N)/N=C(\\N)Nc1ccc(Cl)cc1", "activity change, negative = viability loss": "-27.2%"}, {"smiles": "O=C(O)Cc1ccc2c(c1)C(=O)c1ccccc1CO2", "activity change, negative = viability loss": "-10.8%"}, {"smiles": "O=C(O)CCC(=O)OC[C@@H](NC(=O)C(Cl)Cl)[C@H](O)c1ccc([N+](=O)[O-])cc1", "activity change, negative = viability loss": "-11%"}, {"smiles": "CN/C(=C\\[N+](=O)[O-])NCCSCc1csc(CN(C)C)n1", "activity change, negative = viability loss": "-18%"}]}]}
